Screening data (PubChem)
NTR1 agonist – agonists of human NTR1, primary screen, imaging, U2OS cells, beta-arrestin-GFP, high content; Neurotensin receptor type 1 (Homo sapiens), P30989; NTR1-U2OS beta-arrestin-GFP spot imaging, agonist mode; activation, % at 20 µM; 0.17% of 330,000 active;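 active = activation at or above 40% of the spot to cytoplasm intensity ratio, with at least 20 cells analyzed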;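 note: 0% = DMSO without peptide and 100% = 100 nM NTR1 peptide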
Target sequence (P30989 whole entry, looked up): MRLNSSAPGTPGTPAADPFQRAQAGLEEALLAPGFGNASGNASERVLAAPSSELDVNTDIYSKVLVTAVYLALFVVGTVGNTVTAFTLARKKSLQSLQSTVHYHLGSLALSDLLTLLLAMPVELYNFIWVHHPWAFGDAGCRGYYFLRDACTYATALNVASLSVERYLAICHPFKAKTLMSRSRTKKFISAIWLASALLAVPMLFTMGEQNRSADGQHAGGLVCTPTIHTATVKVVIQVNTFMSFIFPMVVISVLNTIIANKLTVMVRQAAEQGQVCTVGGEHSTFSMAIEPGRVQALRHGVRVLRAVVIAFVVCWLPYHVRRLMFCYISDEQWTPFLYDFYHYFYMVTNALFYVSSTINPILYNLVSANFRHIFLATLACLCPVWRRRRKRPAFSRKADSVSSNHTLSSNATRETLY
ALR H2O2 inh – inhibitors of human ALR sulfhydryl oxidase, primary screen, biochemical, H2O2 detection, HRP-luminol luminescence, single point | AID 485317, 2010 | 3.8% of 290,000 active | inhibition, % (no concentration beside the values) | FAD-linked sulfhydryl oxidase ALR (Homo sapiens), P55789 | purified ALR, DTT oxidation;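 active = mean replicate inhibition above about 79%, with every replicate also reaching it, limit read from the data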
UBC9 SUMO inh – inhibitors of in vitro SUMOylation cascade, primary screen, biochemical, HTRF, uHTS | SUMO-conjugating enzyme UBC9 (Homo sapiens), P63279 | HTRF SUMOylation assay, SAE1/SAE2 + UBC9 | inhibition, % at 35 µM | 0.36% of 290,000 active | AID 2006, 2009; in the data active = inhibition above about 50%, passing the limit was not always enough
Cardio protect – cardioprotection against H2O2-induced cell death, primary screen, uHTS, H9c2 cells, ATPLite luminescence. 0.63% of 360,000 active. H9c2 cardiomyocytes, H2O2 injury protection, 2 h. protection from H2O2 cell death, % at 20 µM;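 active = compounds giving at least 50% protection of heart cells from peroxide-induced death in the single-dose screen, raw or plate-pattern-corrected value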;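 note: 0% = DMSO wells with peroxide and 100% = DMSO wells without peroxide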
NTR1 ag conf – NTR1 agonists, single-dose retest, confirmation, imaging, U2OS cells, beta-arrestin-GFP, single concentration; shares compounds with NTR1 agonist; NTR1-U2OS beta-arrestin-GFP translocation imaging; activation, % at 20 µM; 38% of 480 active;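 active = mean activation at 20 µM of at least 40%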;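 note: 0% = DMSO without peptide and 100% = 100 nM NTR1 peptide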
Starred values were filed as active, the others as inactive; nt = not tested or not shown. Shown are actives, neighbours in structure and some others; about 3.9% of the full set was active somewhere.

SMILES	NTR1 agonist	ALR H2O2 inh	UBC9 SUMO inh	Cardio protect	others
O=C1CSC(=S)N1CC1CCCO1 (stereo not given)	1	-8	9	4
Cn1cc([N+](=O)[O-])c(C(=O)Nc2nc(-c3ccc(Cl)cc3)cs2)n1	49*	-2	39	-33	NTR1 ag conf=71*
C[C@@H]1CN([C@H](C)CO)C(=O)c2cc(NS(=O)(=O)c3ccc(F)cc3)ccc2O[C@@H]1CN(C)Cc1ccc(Cl)c(Cl)c1	40	nt	nt	-10	NTR1 ag conf=39
CC[C@@H](C)C(C(=O)N1CCN(C(=O)OC(C)(C)C)CC1)n1cc(-c2cn([C@@H](C)C(=O)N3CCN(C(=O)OC(C)(C)C)CC3)nn2)nn1 (stereo not given in full)	0	-18	19	0
CCc1cccc(CC)c1-n1c(SCC(=O)N2CCc3ccccc3C2)nnc1-c1cccnc1	45*	0	-5	-3	NTR1 ag conf=64*
Cc1cc(NC(=O)CSc2sc3c(O)cc(=O)[nH]c3c2C#N)ccc1Br	0	99*	2	-5
C[C@H](NC(=O)c1[nH]cnc1C(=O)Nc1cccc(Cl)c1)c1ccccc1	52*	-4	nt	18	NTR1 ag conf=46*
Cc1cccc(CSc2nc3ccncc3n2CC(=O)Nc2cc(C)cc(C)c2)c1	11	nt	6	-19
CC[C@@H](C(=O)[C@@H](C)[C@@H](O)[C@H](C)CCc1ccc(C)c(O)c1C(=O)O)[C@H]1O[C@](CC)([C@H]2CC[C@](O)(CC)[C@H](C)O2)C[C@@H]1C	53*	2	19	-44	NTR1 ag conf=62*
Cc1cccc2sc(NNC(=O)c3cc(-c4cccs4)nc4ccccc34)nc12	40*	3	-10	4	NTR1 ag conf=-1
COc1ccccc1C(=O)N1CCN(c2cccc(C(F)(F)F)c2)CC1	2	1	6	-5
CCn1c(SCC(=O)Nc2cc(C)on2)nnc1-c1cccc(C)c1	1	0	-2	-10
Fc1ccc(-n2nnnc2-c2cnc(-c3cccs3)nc2C(F)(F)F)cc1	49*	-8	23	-14	NTR1 ag conf=67*
C=CCn1c(SCC(=O)c2ccc(OC)cc2)nnc1-c1cc2cccc(OC)c2o1	5	-23	5	-5
Oc1ccccc1/C=N/Nc1cc(N2CCCC2)nc(N2CCCC2)n1	40*	17	14	-13	NTR1 ag conf=27
Cc1nnc(C)n1/N=C/c1ccc(-c2ccccc2Cl)o1	2	nt	-3	-2
FC(F)Sc1ccc(NC(=S)NC(c2ccccc2)c2ccccc2)cc1	41*	-1	-12	-29	NTR1 ag conf=0
CC(OC(=O)Cc1n[nH]c(=O)c2ccccc12)C(=O)Nc1ccc(S(N)(=O)=O)cc1 (stereo not given)	1	nt	nt	48
C[C@H](NC(=O)c1nc[nH]c1C(=O)NCc1ccc(CNC(=O)OC(C)(C)C)cc1)C(=O)OCc1ccccc1	55*	-8	nt	26	NTR1 ag conf=56*
CCOc1cc(/C=C2\C(=O)ON=C2C)ccc1OCc1ccccc1	60*	39	5	-13	NTR1 ag conf=84*
CN(C)S(=O)(=O)c1ccc(S(=O)(=O)NCc2cccs2)cc1	42*	nt	2	1	NTR1 ag conf=-2
Cc1ccc(NC(c2ccccc2)c2nc3ccccc3[nH]c2=O)cc1 (stereo not given)	40*	-17	1	-6	NTR1 ag conf=8
CCN1CCN(CNC(=O)c2cnccn2)CC1	0	-4	-12	2
CCOc1ccc(/C=C/[N+](=O)[O-])c2ccccc12	80*	-8	22	-16	NTR1 ag conf=66*
COCC(=O)N(C)[C@H]1C[C@H]2c3cc(N4CCN(C)CC4)ccc3CCN2C(=O)[C@H]1[C@H](C)O	nt	nt	nt	1
SMILES	NTR1 agonist	ALR H2O2 inh	UBC9 SUMO inh	Cardio protect	others
OC[C@H]1O[C@@H](Oc2ccc(O)cc2)[C@H](O)[C@@H](O)[C@@H]1O	nt	nt	nt	3
Oc1ccccc1-c1cc(-c2ccco2)[nH]n1	1	72	34	-6
CCN1C(=O)CC(N2CCN(c3ccc(OC)cc3)CC2)C1=O (stereo not given)	3	58	21	-2
Oc1ccc(Br)cc1/C=N/NC(=S)NCCc1ccccc1	60*	-1	-4	32	NTR1 ag conf=1
COc1ccc(OC)c(S(=O)(=O)NC(C)c2cnn(-c3ccccn3)c2C)c1 (stereo not given)	0	-5	-9	-2
CCc1nnc(NS(=O)(=O)c2ccc(NC(=O)c3ccco3)cc2)s1	0	-2	15	4
COc1ccc(C=C2C=C(C(C)(C)C)C(=O)C(C(C)(C)C)=C2)cc1OC	41*	nt	6	-19	NTR1 ag conf=16
Cc1ccnc(NC(=O)COc2ccc(Cl)cc2)n1	0	-4	-21	-2
